Measurements published in PubChem BioAssay AID1159580 (chemical genetic matrix, 2015).
Several values for one entry are separate records, joined by “and”; a condition that tells them apart may be missing. Equal values may be shown once. Out of some 5,500 compounds screened, about 2,000 (36%) were called active. About 18% were inconclusive and are not listed. The list shows a part of the results. Unmarked numbers belong to inactive results. No stated cut-off is given here; in the data, active means normalized growth mostly below about 0.91 (no sharp cut-off); inconclusive means no clear call, values can overlap the other calls; inactive means mostly above about 0.92.

Assay: chemical genetic growth profiling, strain panel (AID 1159580);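 further: tested at 20 µM; growth read once vehicle control cultures reached saturation at 30 °C; 1 = growth at the plate median or of vehicle wells; lower values mean less growth of the strain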
Conditions: S. cerevisiae deletion strains, growth OD
[1] = locus YDL101C, strain DUN1, active compounds read low
[2] = locus YGR052W, strain FMP48, active compounds read low
[3] = locus YHR030C, strain SLT2, active compounds read low
[4] = locus YHR079C, strain IRE1, active compounds read low
[5] = locus YHR082C, strain KSP1, active compounds read low
[6] = locus YJL095W, strain BCK1, active compounds read low
[7] = locus YJR066W, strain TOR1, active compounds read low
[8] = locus YKL203C, strain TOR2, active compounds read low
[9] = locus YLR113W, strain HOG1, active compounds read low
[10] = locus YNL183C, strain NPR1, active compounds read low
[11] = locus YNL207W, strain RIO2, active compounds read low
[12] = locus YOR119C, strain RIO1, active compounds read low
[13] = locus YOR231W, strain MKK1, active compounds read low
[14] = locus YPL256C, strain CLN2, active compounds read low
[15] = locus YAL013W, strain DEP1, active compounds read low
[16] = locus YBR229C, strain ROT2, active compounds read low
[17] = locus YDR150W, strain NUM1, active compounds read low
[18] = locus YEL061C, strain CIN8, active compounds read low
[19] = locus YGR078C, strain PAC10, active compounds read low
[20] = locus YHR087W, strain rtc3, active compounds read low
[21] = locus YJR043C, strain POL32, active compounds read low
[22] = locus YJR075W, strain HOC1, active compounds read low
[23] = locus YLR039C, strain RIC1, active compounds read low
[24] = locus YLR058C, strain SHM2 (second series), active compounds read low
[25] = locus YLR085C, strain ARP6, active compounds read low
[26] = locus YLR262C, strain YPT6, active compounds read low
[27] = locus YML094W, strain GIM5, active compounds read low
[28] = locus YMR219W, strain ESC1, active compounds read low
[29] = locus YNL153C, strain GIM3, active compounds read low
[30] = locus YNL298W, strain CLA4 (second series), active compounds read low
[31] = locus YNL322C, strain KRE1, active compounds read low
[32] = locus YNR030W, strain Alg12, active compounds read low
[33] = locus YPL055C, strain LGE1, active compounds read low
[34] = locus YPL241C, strain CIN2, active compounds read low
[35] = locus YPR135W, strain CTF4, active compounds read low

Compound: Cc1ccc(S(=O)(=O)Nc2ccc(Oc3ccc(F)cc3)cc2)cc1
- normalized growth (locus YAR019C, strain CDC15, active compounds read low): 0.98
- normalized growth (locus YBL105C, strain PKC1, active compounds read low): 0.977
- normalized growth (locus YBR135W, strain CKS1, active compounds read low): 0.983
- normalized growth (locus YBR136W, strain MEC1, active compounds read low): 0.985
- normalized growth (locus YBR160W, strain CDC28, active compounds read low): 0.976
- normalized growth (locus YDL017W, strain CDC7, active compounds read low): 0.985
- normalized growth (locus YDL028C, strain MPS1, active compounds read low): 0.987
- normalized growth [1]: 0.982
- normalized growth (locus YDL108W, strain KIN28, active compounds read low): 0.977
- normalized growth (locus YDL132W, strain cdc53, active compounds read low): 0.974
- normalized growth (locus YDL214C, strain PRR2, active compounds read low): 0.907
- normalized growth (locus YDR052C, strain DBF4, active compounds read low): 0.979
- normalized growth (locus YDR054C, strain cdc34, active compounds read low): 0.975
- normalized growth (locus YDR226W, strain ADK1, active compounds read low): 0.983
- normalized growth (locus YDR477W, strain SNF1, active compounds read low): 0.927
- normalized growth (locus YER123W, strain YCK3, active compounds read low): 0.866
- normalized growth (locus YER133W, strain GLC7, active compounds read low): 0.93
- normalized growth (locus YFL009W, strain cdc4, active compounds read low): 0.983
- normalized growth (locus YFL029C, strain CAK1, active compounds read low): 0.977
- normalized growth (locus YFR003C, strain YPI1, active compounds read low): 0.979
- normalized growth (locus YFR019W, strain FAB1, active compounds read low): 0.95
- normalized growth (locus YFR028C, strain CDC14, active compounds read low): 0.972
- normalized growth (locus YGR040W, strain KSS1, active compounds read low): 0.915
- normalized growth [2]: 0.91
- normalized growth (locus YGR092W, strain DBF2, active compounds read low): 0.839
- normalized growth [3]: 0.767 (active)
- normalized growth [4]: 0.876
- normalized growth [5]: 0.895
- normalized growth (locus YHR205W, strain SCH9, active compounds read low): 0.926
- normalized growth (locus YIL147C, strain SLN1, active compounds read low): 0.992
- normalized growth [6]: 0.9
- normalized growth (locus YJL128C, strain PBS2, active compounds read low): 0.946
- normalized growth (locus YJL157C, strain FAR1, active compounds read low): 0.908
- normalized growth (locus YJR016C, strain ILV3, active compounds read low): 0.981
- normalized growth (locus YJR066W, strain TOR1 (second series), active compounds read low): 0.892
- normalized growth [7]: 0.968
- normalized growth (locus YKL048C, strain ELM1, active compounds read low): 0.934
- normalized growth (locus YKL067W, strain YNK1, active compounds read low): 0.905
- normalized growth (locus YKL101W, strain HSL1, active compounds read low): 0.887
- normalized growth (locus YKL193C, strain SDS22, active compounds read low): 0.978
- normalized growth [8]: 0.979
- normalized growth [9]: 0.739 (active)
- normalized growth (locus YLR133W, strain CKI1, active compounds read low): 0.916
- normalized growth (locus YLR403W, strain SFP1, active compounds read low): 0.914
- normalized growth (locus YML070W, strain DAK1, active compounds read low): 0.868
- normalized growth (locus YMR001C, strain CDC5, active compounds read low): 0.986
- normalized growth (locus YMR205C, strain PFK2 (second series), active compounds read low): 0.918
- normalized growth (locus YMR277W, strain FCP1, active compounds read low): 0.985
- normalized growth (locus YNL006W, strain LST8, active compounds read low): 0.996
- normalized growth (locus YNL020C, strain ARK1, active compounds read low): 0.898
- normalized growth (locus YNL161W, strain CBK1, active compounds read low): 0.978
- normalized growth [10]: 0.836
- normalized growth [11]: 0.985
- normalized growth (locus YNL222W, strain SSU72, active compounds read low): 0.969
- normalized growth (locus YNL307C, strain MCK1 (second series), active compounds read low): 0.873
- normalized growth (locus YOL078W, strain AVO1, active compounds read low): 0.978
- normalized growth (locus YOL136C, strain PFK27, active compounds read low): 0.88
- normalized growth (locus YOR061W, strain CKA2, active compounds read low): 0.898
- normalized growth [12]: 0.981
- normalized growth [13]: 0.849
- normalized growth (locus YOR329C, strain SCD5, active compounds read low): 0.983
- normalized growth (locus YPL031C, strain PHO85, active compounds read low): 0.913
- normalized growth (locus YPL153C, strain RAD53, active compounds read low): 0.862
- normalized growth (locus YPL204W, strain HRR25, active compounds read low): 0.896
- normalized growth (locus YPL209C, strain IPL1, active compounds read low): 0.979
- normalized growth [14]: 0.815 (active)
- normalized growth (locus YPR025C, strain CCL1, active compounds read low): 0.984
- normalized growth (locus YPR106W, strain ISR1, active compounds read low): 0.965
- normalized growth (locus YPR111W, strain DBF20, active compounds read low): 0.953
- normalized growth (strain NNK1, active compounds read low): 0.969
- normalized growth (strain TSCII, active compounds read low): 0.98

Compound: O=S(=O)(Nc1ccc(Oc2ccc(Cl)cc2)cc1)c1ccccc1
- normalized growth [15]: 0.219 (active)
- normalized growth [16]: 0.923 (active)
- normalized growth (locus YCL061C, strain MRC1, active compounds read low): 0.851 (active)
- normalized growth [1]: 0.911
- normalized growth [17]: 0.518 (active)
- normalized growth [18]: 0.51 (active)
- normalized growth [2]: 0.122 (active)
- normalized growth [19]: 0.901 (active)
- normalized growth [3]: 0.114 (active) and 0.113 (active)
- normalized growth [4]: 0.199 (active)
- normalized growth [5]: 0.137 (active)
- normalized growth [20]: 0.866 (active)
- normalized growth [6]: 0.108 (active)
- normalized growth [21]: 0.843 (active)
- normalized growth [7]: 0.206 (active)
- normalized growth [22]: 0.899
- normalized growth [8]: 0.274 (active)
- normalized growth [23]: 0.293 (active)
- normalized growth [24]: 0.998
- normalized growth [25]: 0.247 (active)
- normalized growth [9]: 0.166 (active)
- normalized growth [26]: 0.117 (active)
- normalized growth [27]: 0.483 (active)
- normalized growth [28]: 0.925 (active)
- normalized growth [29]: 0.879 (active)
- normalized growth [10]: 0.154 (active)
- normalized growth [11]: 0.248 (active)
- normalized growth [30]: 0.321 (active)
- normalized growth [31]: 1.04
- normalized growth [32]: 0.191 (active)
- normalized growth [12]: 0.226 (active)
- normalized growth [13]: 0.159 (active)
- normalized growth [33]: 0.106 (active)
- normalized growth [34]: 0.341 (active)
- normalized growth [14]: 0.239 (active)
- normalized growth [35]: 0.309 (active)

Compound: Cc1cc(NS(=O)(=O)c2ccc(NS(=O)(=O)c3ccc(Cl)cc3)cc2)no1
- normalized growth [15]: 1.03
- normalized growth [16]: 1.02
- normalized growth [1]: 1
- normalized growth [17]: 0.956
- normalized growth [18]: 1.01
- normalized growth [19]: 1
- normalized growth (locus YGR229C, strain SMI1, active compounds read low): 1.01
- normalized growth [3]: 1.07
- normalized growth [20]: 0.999
- normalized growth (locus YJL187C, strain SWE1, active compounds read low): 1.01
- normalized growth [21]: 1.04
- normalized growth [22]: 1.02
- normalized growth [23]: 1.02
- normalized growth [24]: 1
- normalized growth [25]: 0.983
- normalized growth [26]: 1.07
- normalized growth [27]: 0.988
- normalized growth [28]: 1.01
- normalized growth (locus YMR263W, strain SAP30, active compounds read low): 0.956
- normalized growth [29]: 1.02
- normalized growth [30]: 1.03
- normalized growth [31]: 1.01
- normalized growth [32]: 1.02
- normalized growth (locus YOL006C, strain TOP1, active compounds read low): 1.06
- normalized growth [33]: 0.902
- normalized growth [34]: 0.995
- normalized growth [35]: 1.08
